# Rows were chosen to be rich in hits. Some 2.9% of all compounds tested hit in one or more screens of this group.
# MITF act: activators of MITF-driven TRPM1 promoter reporter, primary screen, cell-based, SK-MEL-5, luciferase, single point. SK-MEL-5 TRPM1-promoter luciferase, 24 h; % of positive control, neutral wells = 0. activation, % at 12.5 µM. actives 0.75% (n = 300,000);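 active = mean activation of at least 80% with every replicate also reaching 80%; inconclusive = mean reaches 80% but some replicate falls short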
# PvdQ acylase: P. aeruginosa PvdQ acylase inhibitors, primary screen, biochemical, fluorescence, plate reader and imaging, single point; inhibition, % at 10 µM; actives 0.063% (n = 340,000); PvdQ acylase [Pseudomonas aeruginosa LESB58]; purified PvdQ acylase; in the data active = inhibition above about 30%, passing the limit was not always enough; inconclusive = no clear call, values can overlap the other calls
# Wnt act: Wnt/beta-catenin pathway activators, primary screen, cell-based, plate reader, single point; Wnt/beta-catenin reporter cell assay, activator; activation, % at 9.35 µM; actives 1.2% (n = 300,000); AID 743398, 2014; in the data active = activation above about 30%, passing the limit was not always enough; inconclusive = no clear call, values can overlap the other calls
# Glyco luc inh: increase of ERlucT glycosylation luciferase signal, primary screen, N-linked glycosylation inhibitor project, D54 ERlucT cells, luminescence, set 2; D54 ERlucT glycosylation luciferase reporter, 24 h; percent of 100 nM tunicamycin response; reporter increase, % at 12.5 µM; actives 0.23% (n = 360,000); AID 588692, 2011;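 active = mean luciferase reporter signal, scaled so untreated is 0 and the glycosylation-blocking control 100, at or above a set limit in every replicate; inconclusive = mean reaches the limit but not every replicate does; inactive = mean below the limit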;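 note: luciferase carries N-glycosylation sites so blocking glycosylation raises the light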
# Vif imaging: HIV Vif self-association inhibitors, primary screen, imaging, HEK293T, single point | inhibition, % at 7.49 µM | AID 602346, 2012 | HEK293T cells, Vif self-association by quenched fluorescence, 24 h | actives 0.35% (n = 340,000); in the data active = inhibition above about 50%, passing the limit was not always enough; inconclusive = no clear call, values can overlap the other calls; inactive = below about 31%
# esBAF inh: Bmi1 luciferase reporter increase in mESCs, primary screen, esBAF inhibitor project, mouse ES cells, Bmi1 luciferase knock-in, single point. actives 2% (n = 350,000). reporter increase, % at 12.5 µM. AID 602393, 2012. 24 h; 100% = twice the neutral-well signal; in the data active = activation above about 40%; inconclusive = no clear call, values can overlap the other calls;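 note: a rise in the Bmi1 reporter signal indicates esBAF inhibition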
# Hits are given with their value; – = inactive; ? = inconclusive; · = no result given.
SMILES,MITF act,PvdQ acylase,Wnt act,Glyco luc inh,Vif imaging,esBAF inh
CN(C)CC(=O)Nc1ccc2c(c1)[C@@H]1C[C@H](CC(=O)NCCc3ccccc3)O[C@@H](CO)[C@@H]1O2,·,·,·,·,·,–
O=C(C[C@@H]1CC[C@H](NC(=O)c2ccccn2)[C@H](CO)O1)NCc1cccc(F)c1,·,·,·,·,·,–
COc1ccc(Cl)cc1C(=O)Nc1ccc2c(c1)OCO2,·,–,·,–,–,50.7
O=C(CCN1CCOCC1)Nc1ccc(Cl)cc1,–,–,–,–,74,–
CC(C)c1ccc(NC(=O)c2ccc(Br)o2)cc1,89,–,·,–,–,·
Cc1nn(-c2nc3ccccc3s2)c(N)c1Sc1ccc(F)cc1,–,–,·,?,–,89
NC(=O)c1ccccc1NC(=O)CCc1ccccc1,–,–,–,–,–,48
COc1cccc(-c2csc(N3CCN(C(=O)Nc4ccc(F)cc4)CC3)n2)c1,–,–,–,–,–,–
COc1ccc2c(c1)Cc1sc(NC(=O)c3cccs3)nc1-2,–,–,·,–,–,82.7
O=C(CSc1nncs1)NC(=O)Nc1ccc2c(c1)OCCO2,–,–,37,–,–,–
Cn1ccnc1SCC(=O)c1c[nH]c2ccccc12,–,–,55.3,–,–,–
Fc1cc(F)cc(NC(=S)N2CCC(c3ccccc3)C2)c1 (stereo not drawn),–,–,–,–,–,·
CCCNC(=O)N1C[C@@H](C)[C@H](OC)CN(C)C(=O)c2ccc(NC(=O)C3CCC3)cc2OC[C@@H]1C,·,·,·,·,·,–
COc1ccc2nc(NC(=O)c3ccco3)sc2c1,–,–,–,–,–,–
CC(C)Oc1ccc(C(=O)NC2CCCCC2)cc1,–,–,·,–,·,50
O=C(NCCc1c[nH]c2ccccc12)c1ccc(F)cc1F,–,–,–,–,–,57
COc1cccc2c(=O)ccoc12,–,–,·,–,–,·
N#C[C@H]1[C@H](c2ccc(C3=CCCC3)cc2)[C@H](CO)N1C(=O)C1CC1,·,·,·,·,·,–
C[C@H](CO)N1C[C@H](C)[C@H](CN(C)C(=O)NC2CCCC2)Oc2ncc(-c3cccc(C(F)(F)F)c3)cc2C1=O,·,·,·,·,·,–
Oc1ccccc1/C=N/Nc1cccc2cccnc12,·,–,67.2,–,–,49.8
CO[C@H]1CN(C)C(=O)c2cc(NS(C)(=O)=O)ccc2OC[C@@H](C)N(CC2CCCCC2)C[C@@H]1C,·,·,·,·,·,–
C[C@H]1CN([C@@H](C)CO)C(=O)c2cc(C#CCc3ccccc3)cnc2O[C@H]1CN(C)Cc1cccnc1,·,·,·,·,·,–
CC(C)[C@@H](CO)NC(=O)c1ccc2c3n(nc2c1)-c1ccc(Cl)cc1CO3,89.0,–,44.7,–,·,59.1
CN=c1nc(-c2ccccc2)n(-c2ccccc2)s1,–,–,–,–,–,54.7
O=C([C@H]1[C@H](CO)[C@H]2Cn3c(cccc3=O)[C@@H]1N2)N1CCc2ccccc2C1,·,·,·,·,·,–
SMILES,MITF act,PvdQ acylase,Wnt act,Glyco luc inh,Vif imaging,esBAF inh
Brc1cccc(-c2nc3ccc(Br)cn3c2Cc2ccsc2)c1,·,·,–,–,·,63
O=C(O)c1cccc(Nc2nc(N3CCOCC3)nc(N3CCOCC3)n2)c1,–,–,–,–,–,–
Cc1ccc(O)c(NC(=O)c2cc(-c3cccs3)on2)c1,122,–,–,–,–,52
O=C(Nc1ccc2ccccc2n1)c1ccccc1Cl,–,–,36.1,–,–,–
CCCN(CCC)CCNC(=O)c1cc2c(-c3ccc(Cl)cc3)nn(C)c2s1,–,–,–,–,–,–
CCc1[nH]nc(C(=O)NC2CCCc3c2cnn3-c2cc(C)cc(C)c2)c1C (stereo not drawn),–,–,–,–,–,66
CCn1c(SCC(=O)NCC2CCCO2)nnc1-c1c[nH]c2ccccc12 (stereo not drawn),–,–,–,–,–,–
COc1cccc(-c2ccc3n(c2=O)C[C@@H]2[C@@H](CO)[C@H](C(=O)NCC4CC4)N(C)[C@H]32)c1,·,·,·,·,·,–
CC(=O)Nc1ccc2c(c1)CCc1ccccc1-2,–,–,–,–,–,–
CC=Cc1ccc2n(c1=O)C[C@H]1[C@H](CO)[C@@H](C(=O)NCc3ccccn3)[C@@H]2N1CC1CC1 (mixture of isomers),·,·,·,·,·,–
CCCNC(=O)N1C[C@@H](C)[C@H](OC)CN(C)C(=O)c2ccc(NC(=O)CCC)cc2OC[C@@H]1C,·,·,·,·,·,–
O=c1oc(-c2ccc(O)c(O)c2)cc2cccc(O)c12,–,–,–,–,–,63.9
COc1ccc(/C=C(/NC(=O)c2ccc(OC)cc2)C(=O)NCCc2c[nH]c3ccccc23)cc1,–,–,–,–,–,·
Cc1ccc(COc2ccc(/C=N/O)cc2)cc1,–,–,31.0,–,–,·
O=C(NC1CCCc2ccccc21)c1ccccc1Br (stereo not drawn),–,–,–,–,60,–
CS(=O)(=O)N1CCCCN2[C@H](C1)[C@H](c1ccc(-c3cccc(C#N)c3)cc1)[C@@H]2CO,·,·,·,·,·,–
CCC(=O)c1ccc(OCC(=O)Nc2nn3cnnc3s2)cc1,–,–,·,–,68.1,·
O=C(CCC(=O)Nc1ccc(F)cc1)N/N=C/c1ccc(O)cc1O,–,–,–,–,–,·
Cc1ccc(OCCn2c(=O)sc3ccccc32)cc1,91.5,–,–,–,–,75.6
O=C(NN=Cc1ccc(O)cc1)C(=O)NN=Cc1ccc(O)cc1,–,–,–,–,–,–
C[C@@H]1CCCCO[C@H](CN(C)Cc2ccc(C(F)(F)F)cc2)[C@@H](C)CN([C@@H](C)CO)C(=O)c2cc(NS(=O)(=O)c3ccc(F)cc3)ccc2O1,·,·,·,·,·,–
C/C(=N\Nc1ccc(Cl)cc1)c1ccccn1,–,–,·,–,–,48
Cc1ccc(NC(=O)N2CCc3ccccc3C2)cc1,?,–,·,–,–,46
Cc1cc(O)c(-c2cc(C(=O)Nc3cccnc3)[nH]n2)cc1C,138,–,40,–,–,–
CCC(=O)Nc1cccc(-c2nc3ccc(C)cc3o2)c1,·,–,38,–,–,–
SMILES,MITF act,PvdQ acylase,Wnt act,Glyco luc inh,Vif imaging,esBAF inh
COc1ccccc1-c1nc(COc2ccc(Cl)cc2Cl)no1,148.8,–,54.3,–,–,·
Cc1cc(C)n2ncc(/C(N)=N/OC(=O)Nc3ccc(Cl)cc3)c2n1,·,–,–,–,–,·
COc1ccc(CN(C)C[C@H]2Oc3ccc(NS(=O)(=O)c4cn(C)cn4)cc3CC(=O)N([C@@H](C)CO)C[C@@H]2C)cc1,·,·,·,·,·,–
CS(=O)(=O)N1CCc2cc(C(=O)Nc3ccc(Cl)cc3)ccc21,·,–,–,–,–,63
COc1cccc(S(=O)(=O)N(C)C[C@H]2Oc3ncc(C#CCN(C)C)cc3C(=O)N([C@@H](C)CO)C[C@H]2C)c1,·,·,·,·,·,–
Cc1ccc2c(c1)C1C3CCC(C3)C1S(=O)N2 (stereo not drawn),–,57,–,–,–,·
O=C(c1ccc(Cl)cc1)c1cnc(Nc2ccccc2Cl)s1,99.1,–,·,–,–,56.8
COc1ccc(-c2nnc(SCC(=O)Nc3ccccc3OC)o2)cc1,–,–,–,–,–,–
O=c1c2ccccc2oc2ccc(-c3ccc4cc[nH]c4c3)cc12,104,–,·,–,–,–

# Screens as filed in PubChem BioAssay.
